Source: PubChem BioAssay (NCATS)
Inconclusive results are not listed. A call without a number means that no potency is given here. Calls of active or inactive are those of the source. Calls come from the whole dose curve; as a rule, active = well fitted cell-killing curve with a large enough effect; inconclusive = small, poorly fitted or top-dose-only effect, or effect the other way; inactive = no such curve, though single readings can be large or run the other way.

assay: Quantitative High-Throughput drug screen in 47 multiple myeloma cell lines against the NCATS MIPE library collection: KMS26_JCRB cell viability assay (AID 1918975); settings: KMS26 myeloma cells viability, CellTiter-Glo ATP, 48 h; series mostly up to 45.8 µM; note: nearly all actives have a fitted effect of over 45% in size
Source text: PI: Beverly A. Mock Ph.D.
Laboratory of Cancer Biology and Genetics,
Center for Cancer Research, National Cancer Institute,
National Institute of Health, Bethesda, Maryland
Drug resistance and disease progression are common in multiple myeloma (MM) patients, underscoring the need for new therapeutic combinations. […] We hypothesized that effective combinations would reduce MYC expression and enhance p16 activity. […] These preclinical data identify potentially useful drug combinations for evaluation in drug-resistant MM and reveal potential mechanisms of combined drug sensitivity.
Described herein is the primary MIPE qHTS used to cherrypick compounds. Validated compounds were then further tested for potential synergistic activiy.
[1] Peat TJ, Gaikwad SM, Dubois W, Gyabaah-Kessie N, Zhang S, Gorjifard S, Phyo Z, Andres M, Hughitt VK, Simpson RM, Miller MA, Girvin AT, Taylor A, Williams D, D'Antonio N, Zhang Y, Rajagopalan A, Flietner E, Wilson K, Zhang X, Shinn P, Klumpp-Thomas C, McKnight C, Itkin Z, Chen L, Kazandijian D, Zhang J, Michalowski AM, Simmons JK, Keats J, Thomas CJ, Mock BA. Drug combinations identified by high-throughput screening promote cell cycle transition and upregulate Smad pathways in myeloma. Cancer Lett. 2023 Aug 1;568:216284. doi: 10.1016/j.canlet.2023.216284. Epub 2023 Jun 24. PMID: 37356470; PMCID: PMC10408729.
SEQUENCE No. (e.g., 1, 2, 3, etc.); […] (e.g., Cells, Incubation, Reagent, etc.); VALUE and DESCRIPTION.
1; Cells; 5 uL; white, solid bottom 1536-well Greiner assay plate.
2; Compounds; 23 nL; Kalypsis pin tool (Wako USA) equipped with a 1536-well pin head to transfer to the assay plates.
3; Incubation; 48 hours; 37C incubation.
4; Reagent;5uL; CellTiter Glo (Promega).
5; Detector; 425V; Luminescence; Viewlux PerkinElmer.
NOTES (numbers refer to Sequence numbers above)
1. The cell-based screening methods employed in this study were like those previously published. Briefly, the corresponding myeloma cell lines were screened in 1,536-well plates with 500 cells, 5-uL per well for inhibition of cell viability (assessed by measuring ATP levels with CellTiterGlo).
2. NCATS MIPE 4.0 library of approved and investigational drugs were added using the Kalypsis pin tool. Wells treated with DMSO only for 100% viability and media only wells for 0% viability were used as controls.
3. The assay plates were covered and incubated for 48 hours in a 37C, 5% CO2 incubator with controlled humidity.
4. After 48 hours, CellTilter-GloTM luminescent substrate mix (Promega) reagent was added to the assay plate and plates we incubated for 5 min at room temperature.
5. Signal was measured as median relative luminescence units on a ViewLux (PerkinElmer) multiplate reader.
[1] Heske CM, Davis MI, Baumgart JT, Wilson K, Gormally MV, Chen L, Zhang X, Ceribelli M, Duveau DY, Guha R, Ferrer M, Arnaldez FI, Ji J, Tran HL, Zhang Y, Mendoza A, Helman LJ, Thomas CJ. Matrix Screen Identifies Synergistic Combination of PARP Inhibitors and Nicotinamide Phosphoribosyltransferase (NAMPT) Inhibitors in Ewing Sarcoma. Clin Cancer Res. 2017 Dec 1;23(23):7301-7311. doi: 10.1158/1078-0432.CCR-17-1121. Epub 2017 Sep 12. PMID: 28899971; PMCID: PMC6636827.
Potency is the fitted concentration of half-maximal effect.

Structure (SMILES) | Potency
CNC(=O)N1N=C(c2ccc(N)cc2)c2cc3c(cc2CC1C)OCO3 (stereo unspecified) | 3.32 µM (active)
C[C@@H]1[C@@H](CC(C[C@H]2O[C@@H]3O[C@]4(C)CC[C@@H]5[C@H](C)CC[C@@H]([C@H]2C)[C@@]35OO4)C[S+](=O)([O-])c2ccc(COC(=O)N(C)C)cc2)O[C@@H]2O[C@]3(C)CC[C@H]4[C@H](C)CC[C@@H]1[C@@]24OO3 (stereo partly specified) | 0.296 µM (active)
Cn1c(CCCC(=O)O)nc2cc(N(CCCl)CCCl)ccc21 | 5.9 µM (active)
Cc1cccc(C)c1NC(=O)CN1CCCC1=O | inactive
CN(C)CCN(C)CCc1ccc(Cl)c(Cl)c1 | inactive
COc1ccc(C(CN(C)C)C2(O)CCCCC2)cc1 (stereo unspecified) | inactive
CN(C)CCc1ccc(O)cc1 | inactive
C#CCN(C)[C@H](C)Cc1ccccc1 | inactive
CC(C)CC(N(C)C)C1(c2ccc(Cl)cc2)CCC1 (stereo unspecified) | inactive
CCCC(C)(COC(N)=O)COC(=O)NC(C)C (stereo unspecified) | inactive
CC(O)(CS(=O)(=O)c1ccc(F)cc1)C(=O)Nc1ccc(C#N)c(C(F)(F)F)c1 (stereo unspecified) | 1.18 µM (active)
Cc1cc(SCc2sc(-c3ccc(C(F)(F)F)c(F)c3)nc2C)ccc1OCC(=O)O | 4.69 µM (active)
O=C1CC[C@@]2(O)[C@H]3Cc4ccc(O)c5c4[C@@]2(CCN3CC2CC2)[C@H]1O5 | inactive
Fc1ccc(C(OCCN2CCN(CCCc3ccccc3)CC2)c2ccc(F)cc2)cc1 | 16.6 µM (active)
O=C(O)C(=O)c1cn(Cc2ccccc2)c2ccc(-c3ccc(OC(F)(F)F)cc3)cc12 | inactive
Cn1cc(C2=C(c3cn(C4CCN(Cc5ccccn5)CC4)c4ccccc34)C(=O)NC2=O)c2ccccc21 | 16.6 µM (active)
CNC(=O)c1ccc(N2C(=S)N(c3ccc(C#N)c(C(F)(F)F)c3)C(=O)C23CCC3)cc1F | 18.7 µM (active)
C[C@@H]1O[C@@H](O[C@H]2C[C@@H](O)[C@]3(CO)[C@H]4[C@H](O)C[C@]5(C)[C@@H](C6=CC(=O)OC6)CC[C@]5(O)[C@@H]4CC[C@]3(O)C2)[C@H](O)[C@H](O)[C@H]1O | 0.105 µM (active)
COC1(CS(=O)c2ccccc2)CCN(CCc2c[nH]c3ccc(F)cc23)CC1 (stereo unspecified) | inactive
Cc1sc2c(c1C)C(c1ccc(Cl)cc1)=N[C@@H](CC(=O)OC(C)(C)C)c1nnc(C)n1-2 | 0.526 µM (active)
C[C@@H]1[C@@H](C(=O)C[C@H]2O[C@@H]3O[C@]4(C)CC[C@@H]5[C@H](C)CC[C@@H]([C@H]2C)[C@@]35OO4)O[C@@H]2O[C@]3(C)CC[C@H]4[C@H](C)CC[C@@H]1[C@@]24OO3 | 0.59 µM (active)
CC1=C2C[C@@H]3[C@@H](CC=C4C[C@@H](O)CC[C@@]43C)[C@@H]2CC[C@]12O[C@H]1C[C@H](C)CN[C@H]1[C@H]2C | inactive
O=P1(NCCCl)OCCCN1CCCl (stereo unspecified) | inactive
CN1CCN(C(=O)O[C@H]2c3nccnc3C(=O)N2c2ccc(Cl)cn2)CC1 | inactive
N[C@@H](Cc1ccc(N(CCCl)CCCl)cc1)C(=O)O | 23.5 µM (active)
COC[C@H]1OC(=O)c2coc3c2[C@@]1(C)C1=C(C3=O)C2CCC(=O)[C@@]2(C)C[C@H]1OC(C)=O (stereo partly specified) | 1.18 µM (active)
